# Screens (PubChem BioAssay)
# Compounds with a hit are over-represented: about 19% of the library has one in this group of screens.
# TDP1 cell CPT = growth inhibition of DT40 Tdp1-/-;hTDP1 cells with camptothecin (screen for TDP1 inhibitors); chicken DT40 Tdp1-/-;hTDP1 cells + 20 nM CPT, ATP luminescence, 48 h; Potency, µM (doses to about 46.2 µM), for the others: at the top dose activity change, negative = growth inhibition, usual class: inhibitors; 420,000 compounds, 12% hits; AID 686979; note: potency is the fitted concentration of half-maximal effect; % is set by controls: 0 for no effect and ±100 for the full control effect; nearly all actives have a fitted effect of over 55% in size
#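 Chicken DT40 Tdp1-/- cells stably complemented with human TDP1 were seeded at 400 cells/well in medium containing 20 nM camptothecin, exposed to pin-transferred compounds, and grown at 37 °C for at least 48 hr. Viability was read as ATP luminescence.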
# TDP1 inh = TDP1 (human) enzyme inhibition. recombinant TDP1, AlphaScreen DNA substrate cleavage. 350,000 compounds, 0.28% hits. Q9NUW8. Potency, µM (titrated, usually from 130 µM), inactives show top-dose activity change, negative = inhibition, usual class: inhibitors; note: potency is the fitted concentration of half-maximal effect; % is set by controls: 0 for no effect and ±100 for the full control effect; nearly all actives have a fitted effect of over 40% in size
# Target sequence (Q9NUW8 whole entry, looked up): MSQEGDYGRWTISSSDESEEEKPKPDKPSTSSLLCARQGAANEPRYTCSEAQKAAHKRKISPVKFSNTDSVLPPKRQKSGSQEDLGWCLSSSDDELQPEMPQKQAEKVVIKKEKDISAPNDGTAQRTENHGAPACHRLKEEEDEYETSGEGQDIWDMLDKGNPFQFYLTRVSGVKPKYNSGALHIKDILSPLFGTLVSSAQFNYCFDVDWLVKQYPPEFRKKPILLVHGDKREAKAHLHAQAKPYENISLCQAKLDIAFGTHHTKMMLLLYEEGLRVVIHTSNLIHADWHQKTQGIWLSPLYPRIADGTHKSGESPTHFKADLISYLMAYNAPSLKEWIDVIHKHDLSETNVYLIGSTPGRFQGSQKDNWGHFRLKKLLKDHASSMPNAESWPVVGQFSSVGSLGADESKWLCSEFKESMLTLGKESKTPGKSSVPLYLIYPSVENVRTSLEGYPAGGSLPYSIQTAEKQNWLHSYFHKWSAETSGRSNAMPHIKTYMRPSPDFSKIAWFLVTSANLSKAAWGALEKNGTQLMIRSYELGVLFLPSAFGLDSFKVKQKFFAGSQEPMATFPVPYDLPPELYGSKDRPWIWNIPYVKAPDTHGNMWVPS
#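 Tdp1 1 nM final; 15 min RT w/ cpd; substrate 15 nM, 5 min; beads 10 ug/ml, 10 min; AlphaScreen read. Neg ctrl: no enzyme.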
# IL-1B inflam inh = blocks inflammasome-driven IL-1 beta release; 360,000 compounds, 4.7% hits; activity change, % at 57.5 µM; THP-1 LPS/ATP IL-1B secretion, AlphaLISA, 16 h; stronger effect = lower value; in the data active = activity change below about -50%; inconclusive = mostly about -30% to -49%; note: % is set by controls: 0 for no effect and ±100 for the full control effect
#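 THP-1 cells pretreated 1 hr with compounds (up to 57.5 uM final), then stimulated with LPS (250 ng/mL final) plus ATP (1.25 mM final); secreted IL-1B measured by AlphaLISA after 16 hr, decreased signal indicating inhibition.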
# TDP1 cell noCPT = qHTS for Inhibitors of human tyrosyl-DNA phosphodiesterase 1 (TDP1): qHTS in cells in absence of CPT. DT40 Tdp1-/- hTDP1 cells, no CPT, ATP luminescence, 48 h. Potency, µM (series often up to 46.2 µM), inactives show at the top dose activity change, negative = growth inhibition, usual class: inhibitors. 420,000 compounds, 15% hits; note: potency is the fitted concentration of half-maximal effect; % is set by controls: 0 for no effect and ±100 for the full control effect; nearly all actives have a fitted effect of over 55% in size
#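 Chicken DT40 Tdp1-/- cells stably complemented with human TDP1 were seeded at 400 cells/well with DMSO in place of 20 nM camptothecin. After compound pinning, cells grew at least 48 hr at 37 °C; viability read by CellTiter-Glo luminescence.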
# TGFb SMAD3 inh = blocks TGF-b signaling. HepG2 CAGA-GFP TGF-b/SMAD3 reporter, GFP fluorescence, 18 h; TGF-beta stimulated, 500 pg/mL final. Potency, µM (titrated, usually from 46.1 µM), inactives show top-dose activity, negative = inhibition, most hits filed as inhibitors. 410,000 compounds, 1.2% hits. AID 588855; note: potency is the fitted concentration of half-maximal effect; % is set by controls: 0 for no effect and ±100 for the full control effect; nearly all actives have a fitted effect of over 65% in size
#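 Using HEPG2 CAGA-GFP reporter cells at 1000 cells/well, we pinned test compounds, stimulated with recombinant TGF-beta (500 pg/mL final) and measured total well GFP after 18 h.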
# HepG2 viability = kills HepG2 cells in TGF-b inhibitor counter-screen. HepG2 CAGA-GFP viability, ATP luminescence, 18 h. Potency, µM (doses to about 46.1 µM), for inactives: at the highest dose activity change, negative = cytotoxicity, most hits filed as cytotoxic. 410,000 compounds, 0.76% hits. AID 588856; note: potency is the fitted concentration of half-maximal effect
#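 CellTiter-Glo luminescence gave cytotoxicity after 18 hours at 37 degrees C. The cells were HepG2 CAGA-GFP in 1% FBS DMEM, stimulated with 500 pg/mL TGF-beta after compound addition. %Activity was normalised to no-cell wells (complete cell-killing) and DMSO (no toxicity), and curves were fitted and classified.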
# * hit, by the source's call; u = inconclusive; x = no result given; [ ] = dose if it differs, or a comment. Unless noted, calls come from the whole dose curve; as a rule, active = well fitted curve in the direction sought with a large enough effect; inconclusive = small, poorly fitted or top-dose-only effect, or another doubt; inactive = no such curve, though single readings can be large; an effect the other way counts as inactive or inconclusive.
SMILES,TDP1 cell CPT,TDP1 inh,IL-1B inflam inh,TDP1 cell noCPT,TGFb SMAD3 inh,HepG2 viability
CC(O)(c1ccc(F)c(F)c1)c1nc(/C=C/c2ccc(C(F)(F)F)cc2)cs1 (stereo not given),u,x,-20.4,u,u,-118.9%
Cc1ccc(CNC(=O)CSc2c3c(nc4cc(Cl)ccc24)CCCC3)o1,u,4.5%,-67.6*,u,u,-39.5%
COc1ccc(CN(CCN(C)C)c2ncccn2)cc1,-18.2%,6.2%[56.1 µM],x,-16.7%,x,x
COc1ccc(N(C)C(=O)Cc2c(C(=O)O)n(C)c3ccccc23)c(OC)c1,16.9%,x,16.1,-2.4%,0.2%,-7.9%
O=C(Nc1ccc(-c2nc3ccccc3s2)cc1)c1cc(-n2cnnc2)ccc1Cl,23.1µM*,0.0%,-84.0*,13µM*,u,-39.6%
Cc1ccc(C)c(NC(=O)C2CCCN(c3cnccn3)C2)c1 (stereo not given),-20.2%,5.0%,2.1,-2.1%,4.2%,-25.3%
CCN(CC)S(=O)(=O)c1cccc(NC(=O)c2cc(-c3cccs3)nn2-c2ccccc2)c1,20.6µM*,5.6%,7.3,14.6µM*,3.6%,9.8%
COc1ccc(/C=C2\CCCC3C2=NN(C(=O)CSc2ncn[nH]2)C3c2ccc(OC)cc2)cc1 (stereo not given),18.4µM*,8.2%,-85.1*,23.1µM*,u,4.4%
CCOC(=O)C1CCN(C(=O)c2cc(S(=O)(=O)N3CCOCC3)ccc2C)CC1,-15.9%,0.0%,18.0,5.9%,2.1%,16.8%
Cc1cc(C)cc(NC(=O)Cn2nnc(-c3ccccc3F)n2)c1,-17.2%,4.7%,x,u,-13.0%,-17.7%
Fc1ccc(NC(=S)Nc2ccc(F)c(Cl)c2)cc1Cl,23.1µM*,3.8%,-77.2*,13µM*,u,-41.9%
COc1ccc(-c2nc(N)nc(N)n2)c(O)c1,14.6µM*,-0.3%,-24.2,16.4µM*,-3.1%,-17.9%
CC(NC(=O)c1ccccc1F)c1nnc(SCC(=O)NC2CCCC2)n1C (stereo not given),-5.7%,x,3.5,8.6%,2.9%,9.2%
CN(C)C(=O)CCc1ccc2c3c([nH]c2c1)[C@]1(C)[C@@H](C(=O)N2CCCCC2)C[C@H](CC(=O)NCc2ccco2)C(=O)N1CC3,13.5%,0.2%[56.1 µM],0.8,1.7%,u,3.5%
CC(c1ccon1)N(C)C(=O)c1cnn(-c2ncc3c(n2)-c2ccccc2CC3)c1C1CC1 (stereo not given),-10.8%[9.04 µM],x,x,16.4µM*,x,x
Cc1ccc2nc(-c3cccc(Br)c3)c(Cc3ccccc3)n2c1,25.9µM*,x,-0.6,u,u,-42.6%
COc1ccc(C)cc1NC(=O)CN(c1ccccc1)S(=O)(=O)N(C)C,-21.2%,2.1%,x,-27.5%,12.2%,-11.1%
NS(=O)(=O)c1ccc(NC(=O)Cc2c(F)cccc2Cl)cc1,-5.1%,0.0%,4.3,-7.7%,-4.4%,-2.2%
CCCC1(c2ccccc2)NC(=O)N(CC(=O)N(C)Cc2c(F)cccc2Cl)C1=O (stereo not given),u,0.2%,u,u,-25.3%,-18.0%
CC(=O)N[C@H](C(=O)O)C(C)(C)SN=O,x,15.3%,x,x,x,x
COc1ccc(-c2cc(-c3ccc(Cl)cc3)n[nH]2)c(O)c1,u,x,u,u,u,-48.8%
O=S(=O)(NCc1nc2cccnc2n1Cc1ccccc1Cl)c1ccc(F)c(Cl)c1,u,5.5%,x,u,-18.9%,-28.4%
CCOc1[nH]c(/N=C/c2ccccc2)c(C#N)c1C#N,6.31µM*,0.0%,x,-24.7%,18.7%,-20.6%
c1ccc(N=NC2=NN(c3ccccc3)CS2)cc1,u,x,-16.8,5.8µM*,u,-53.1%
c1ccc(-c2oc3ncnc(NCCN4CCOCC4)c3c2-c2ccccc2)cc1,u,12.0%,-81.7*,u,-15.3%,-41.2%
SMILES,TDP1 cell CPT,TDP1 inh,IL-1B inflam inh,TDP1 cell noCPT,TGFb SMAD3 inh,HepG2 viability
Cc1nc2sccn2c1CN1CCOc2ccc(CN3CCN(c4ccc(F)cc4)CC3)cc2C1,2.91µM*,x,x,2.59µM*,x,x
O=[N+]([O-])c1ccccc1/C=C/C=N/Nc1ccc(S(=O)(=O)Nc2ccc(Cl)cc2)cc1[N+](=O)[O-],16.4µM*,8.2%,-13.8,18.4µM*,-9.5%,-10.8%
OCCN(CCO)c1cc2c3ccccc3ccc2c2ccccc12,u,x,-65.2*,16.4µM*,u,-17.3%
O=C(CC1c2cc(F)ccc2C=C(c2ccsc2)N1c1ccc(C#CCCO)cc1)c1ccco1 (stereo not given),u,x,-11.3,20.6µM*,x,x
COc1ccc(-n2ncc(C(=O)Nc3ccc4c(c3)OCO4)c2C2CCN(C(=O)OC(C)(C)C)CC2)cc1,u,7.4%,x,u,-11.7%,-20.8%
Cc1ccc(C)c2c1sc(=NC(=O)CN1C(=O)CCC1=O)n2C,u,5.9%,1.5,20.6µM*,-4.0%,0.1%
O=C(CSc1nc2ccccc2c(=O)n1Cc1ccco1)N1CCCCCC1,20.6µM*,7.1%,u,u,-16.1%,-30.2%
COc1ccc(Nc2cc(C)c3cc(NC(=O)Cc4ccc(Cl)cc4)ccc3n2)cc1,u,9.9%,x,u,u,-42.5%
